From PubChem BioAssay (NCI)
Values joined by “and” are separate entries in the source; they are usually repeats but may differ in a detail not shown here. Equal entries are not always repeated. This is part of a sample that, as a whole, favours compounds with a hit. Of some 83,000 tested, about 20% had one in any assay.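 96-well plates, one dose, 48 hours. Percent growth reported; active if below 10.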 Active and inactive are the calls of the source.

Test system: MDA-MB-468 breast
Assay: NCI-60 one-dose screen, 48 h (100 = growth as untreated, 0 = no growth, -100 = all killed)
Conditions: 10 µM unless noted

Row | Structure (SMILES) | growth
1 | Cn1c(COC(=O)NCCn2ccnc2)nc2c(N3CCOCC3)nc(-c3ccccc3)nc21 | -64.1% (active)
2 | O=C(O)COc1ccc(Cl)cc1C1CCCCC1 | 97.6% (inactive)
3 | Cc1ccc(N)cc1S(=O)(=O)O | 127% (inactive) and 110% (inactive)
4 | CC(C)CC1NC(C)(C)CO1 (centres undefined) | 108% (inactive)
